BoNT A protease – blocks Botulinum neurotoxin A light chain protease. inhibition, % at 10 µM. AID 588499. 360,000 tested, 0.17% active. multiplex microsphere protease substrate cleavage, flow cytometry
Anthrax LF prot – inhibitors of Bacillus anthracis lethal factor protease; multiplex microsphere protease cleavage assay, LF; inhibition, % at 10 µM; AID 588501; P15917; 360,000 tested, 0.12% active
BoNT F protease – blocks Botulinum neurotoxin F light chain protease; Multiplex microsphere protease cleavage assay, flow cytometry; inhibition, % at 10 µM; 360,000 tested, 0.22% active; in the data active = inhibition above about 35%, passing the limit was not always enough; inconclusive = no clear call, values can overlap the other calls
Bead autofluor – counter-screen for toxin protease inhibitors: compound fluorescence | compound autofluorescence counterscreen, microsphere flow cytometry; hits give high values | fluorescence intensity (no concentration beside the values) | 360,000 tested, 3.1% active; in the data active = fluorescence intensity above about 16000; inconclusive = no clear call, values can overlap the other calls
SSB-PriA inh – inhibitors of Klebsiella pneumoniae PriA binding to SSB C-terminal tail. AlphaScreen SSBct-PriA binding, biotinylated peptide. inhibition, % at 33 µM. AID 1272365. 430,000 tested, 0.6% active; in the data active = inhibition mostly above about 37%, no sharp cut-off; inactive = mostly below about 20%
A number is an active result; – = inactive; ? = inconclusive; · = not tested or not shown. Shown are actives, neighbours in structure and some others; about 3.1% of the full set was active somewhere. Cut-off read from the data, not from the text of the source, unless noted: active = inhibition above about 30%; inconclusive = no clear call, values can overlap the other calls; inactive = below that.

SMILES	BoNT A protease	Anthrax LF prot	BoNT F protease	Bead autofluor	SSB-PriA inh
Cc1ncn(-c2cc(N3CCNCC3)ncn2)c1C	·	·	·	·	–
O=C1CC(c2ccc(F)cc2)SC2=NCCCN12 (stereo unspecified)	·	·	·	·	–
Cc1cc(C)n2nc(C(=O)Nc3ccc4c(c3)OCO4)cc2n1	–	–	–	22219	–
Cc1cc(C)nc(SCC(=O)Nc2ccc(S(=O)(=O)NC(C)(C)C)cc2)n1	?	–	–	–	–
CC(=O)OC1CS(=O)(=O)CC1OC(C)=O (stereo unspecified)	·	·	·	·	–
Cn1c(=O)c([N+](=O)[O-])c(NCCc2ccccc2)c2ccccc21	–	–	–	–	–
Cn1sc(NC(=O)c2ccc(Cl)cc2)nc1=O	–	–	–	–	–
COc1ccc(NC(=O)Nc2ccc(F)cc2)c(C)c1	–	–	–	–	–
O=C(NC1CCCCC1)N1CCCCCC1	–	–	–	–	–
C=CCn1cc(C(=O)NCCOC)c(=O)c2cc(S(=O)(=O)N(CC)CC)ccc21	–	–	–	16280	–
Cc1ccc(-c2nc3sc4c(N)ncnc4c3c3c2CCCC3)cc1	–	–	–	22379	–
COc1ccc(N=Nc2cc(C)c(O)c(CN3CCCCC3)c2)cc1	·	·	·	·	54
CC(OC1=CC(=O)CCC1)C(=O)c1ccccc1 (stereo unspecified)	–	–	–	20377	–
CS(=O)(=O)Nc1ccc(C(=O)Nc2ccc3c(c2)OCCO3)cc1	–	–	–	20301	–
CCC(C)NC(=O)c1c(C)cc(=O)oc1C (stereo unspecified)	–	–	–	20515	–
C=CCn1c(SCCC(=O)NCc2ccc3c(c2)OCO3)nc2scc(-c3ccco3)c2c1=O	·	·	·	·	–
Cc1ccc(C(O)c2ccncc2)cc1 (stereo unspecified)	–	–	–	17116	–
CC(=O)c1cc(-c2ccccc2)n(CC(=O)N2CCC(C)CC2)c1C	?	–	–	17028	–
NC(=NOC(=O)Cc1ccc([N+](=O)[O-])cc1)c1ccccn1	·	·	·	·	41.8
Cc1ccc2nc(NC(=O)CNS(=O)(=O)c3ccc(Br)s3)sc2c1	–	–	–	21835	–
CCOC(=O)c1[nH]c(C)c(C(=O)NCc2ccccn2)c1C	–	–	–	21338	–
COc1ccc(OC)c(NC(=O)Cc2coc3cc(C)cc(C)c23)c1	?	–	–	22476	–
O=C(Nc1nc2c(Cl)ccc(Cl)c2s1)c1ccc(F)cc1	·	·	·	·	–
CC(=O)NC(c1ccco1)c1cc(F)c2cccnc2c1O (stereo unspecified)	–	–	–	–	72.9
Cc1noc(C)c1S(=O)(=O)N1CCC(Oc2nccnc2C#N)C1 (stereo unspecified)	·	·	·	·	–
SMILES	BoNT A protease	Anthrax LF prot	BoNT F protease	Bead autofluor	SSB-PriA inh
CCOC(=O)CN(C(=O)CSc1nnc2c(n1)[nH]c1ccc(OC)cc12)c1ccc(F)cc1	–	–	–	22990	–
Cc1cc(C)nc(N2CCCC(C(=O)Nc3ccc4c(c3)OCO4)C2)n1 (stereo unspecified)	–	–	–	20510	–
CC1(C)C2CC=C(CN3CCC(O)CC3)C1C2 (stereo unspecified)	?	–	–	16149	–
COc1ccc(-c2nnn(CC(=O)N(CC(=O)NC3CCCC3)Cc3cccs3)n2)cc1OC	–	–	–	24334	–
O=C(Nc1ccc2c(c1)OCO2)C1(c2cccs2)CCCC1	·	·	·	·	–
c1ccn2c(c1)nc1c2nc2ccccn21	–	–	–	21237	–
CCOC(=O)C(O)(c1ccc(NC(=O)NC2CCCCC2)cc1)C(F)(F)F (stereo unspecified)	–	–	–	23646	–
CCOC(=O)c1ccc(NC(=O)CC2S/C(=N\N=C/c3c[nH]c4ccccc34)NC2=O)cc1 (stereo unspecified)	·	·	·	·	–
CS(=O)(=O)N(CC(=O)N1CCN(c2ccc(F)cc2)CC1)c1ccc(F)c(Cl)c1	?	–	–	24225	–
CCc1ccc(OC(=O)c2cccnc2)cc1	–	37	–	–	–
CCc1ccc(NC(=O)c2cccnc2)cc1	?	–	–	21122	–
Cc1cc(N2CCC(NC(=O)c3ccncc3)CC2)n[nH]1	·	·	·	·	–
O=C(NCc1ccccn1)C1COCC(=O)N1Cc1cccs1 (stereo unspecified)	·	·	·	·	–
COc1cccc(C2C(C#N)=C(N)Oc3c2oc(CO)cc3=O)c1OC (stereo unspecified)	–	–	–	22208	–
CCCOc1ccc(CN(C(=O)c2cccc(OC)c2)C2CCS(=O)(=O)C2)cc1 (stereo unspecified)	–	–	–	–	–
O=C(NCCCn1ccnc1)c1cc2n(n1)CCCO2	·	·	·	·	34.0
COc1cc(-c2noc(CCCC(=O)NC3CCCCC3)n2)cc(OC)c1OC	?	–	–	17180	–
CC(C)(C)C(=O)Nc1nnc(CSCc2ccccc2F)s1	–	–	–	19760	–
CN(C)C(CNC(=O)Nc1ccccc1)c1ccsc1 (stereo unspecified)	·	·	·	·	–
O=C(CSc1nnc(-c2ccccn2)n1Cc1ccco1)Nc1ccc2c(c1)OCO2	–	–	–	20585	–
Cc1ccc(C(=O)N/C(=C\c2ccco2)C(=O)NCc2ccco2)cc1	·	·	·	·	–
CCOC(=O)N1CCN(C(=O)CCCn2c(=S)[nH]c3ccc(Br)cc3c2=O)CC1	?	–	–	20951	–
COc1ccc(N2CCN(/C(=N\S(=O)(=O)c3ccc(C)cc3)Nc3nc(C)cc(C)n3)CC2)cc1	–	–	–	19034	·
COc1cccc(-c2noc(Cn3cccc(S(=O)(=O)N4CCCC4)c3=O)n2)c1OC	·	·	·	·	–
CN1C(=CC=[N+](C)c2ccccc2)C(C)(C)c2ccccc21	·	·	·	·	–
SMILES	BoNT A protease	Anthrax LF prot	BoNT F protease	Bead autofluor	SSB-PriA inh
c1ccc(-c2nnc3sc(-c4ccccn4)nn23)cc1	·	·	·	·	–
CN(C)c1ccc(NC(=O)COC(=O)CCC(=O)c2ccc(F)cc2)cc1	–	–	–	21300	–
COc1ccc(NC(=O)c2sccc2SCc2cccc(C(F)(F)F)c2)cc1	–	–	–	–	–
Cc1ccc(CN(C(=O)c2cc3ccccc3oc2=O)C2CCS(=O)(=O)C2)cc1 (stereo unspecified)	–	–	–	21783	–
CCOc1cccc(OCCNC2CCCC2)c1	–	–	–	–	–
CCC1SC(=N/N=C/c2ccco2)N(Cc2ccccc2C)C1=O (stereo unspecified)	·	·	·	·	–
C=CCCC(=O)N1CCC(CN2CCN(C)CC2C)CC1 (stereo unspecified)	·	·	·	·	–
Oc1ccc(CSc2ccccc2)c2cccnc12	·	·	·	·	88
CC(=O)N[C@@H](Cc1c[nH]c2ccccc12)C(=O)OCC(=O)Nc1ccc2c(c1)OCO2	–	–	–	–	–
CCOc1ccc2nc(NC(=O)CSc3nc4c(c(=O)n(C)c(=O)n4C)n3C(C)C)sc2c1	–	–	–	–	–
Cc1ccc(NC(=O)NCCC(O)c2ccoc2)cc1C (stereo unspecified)	·	·	·	·	–
Cc1ccc(NC(=O)c2nnn(CC(=O)Nc3ccccc3)c2N)cc1C	–	–	–	–	–
Cc1nnc(SCCC(=O)Nc2nc(-c3ccccc3)ns2)s1	–	–	–	16875	–
CCCN1CCc2c(sc(N)c2-c2nc3ccccc3s2)C1	·	·	·	·	–
CCCCCCCCCCSCc1ccc(O)c2ncccc12	·	·	·	·	–
CC(=O)c1cccc(NC(=S)NC(=O)c2ccccc2)c1	–	–	–	–	–

Compound activity (PubChem)
